ST2 inh = inhibitors of human ST2 (IL1RL1) binding to IL-33; Q01638; AlphaLISA ST2-Fc/biotin-IL-33 interaction, 1 h; inhibition, % for hits at 17 µM; hit rate 2.3% among 78,000; AID 1259354; in the data active means inhibition above about 30%
Target sequence (Q01638 whole entry, looked up): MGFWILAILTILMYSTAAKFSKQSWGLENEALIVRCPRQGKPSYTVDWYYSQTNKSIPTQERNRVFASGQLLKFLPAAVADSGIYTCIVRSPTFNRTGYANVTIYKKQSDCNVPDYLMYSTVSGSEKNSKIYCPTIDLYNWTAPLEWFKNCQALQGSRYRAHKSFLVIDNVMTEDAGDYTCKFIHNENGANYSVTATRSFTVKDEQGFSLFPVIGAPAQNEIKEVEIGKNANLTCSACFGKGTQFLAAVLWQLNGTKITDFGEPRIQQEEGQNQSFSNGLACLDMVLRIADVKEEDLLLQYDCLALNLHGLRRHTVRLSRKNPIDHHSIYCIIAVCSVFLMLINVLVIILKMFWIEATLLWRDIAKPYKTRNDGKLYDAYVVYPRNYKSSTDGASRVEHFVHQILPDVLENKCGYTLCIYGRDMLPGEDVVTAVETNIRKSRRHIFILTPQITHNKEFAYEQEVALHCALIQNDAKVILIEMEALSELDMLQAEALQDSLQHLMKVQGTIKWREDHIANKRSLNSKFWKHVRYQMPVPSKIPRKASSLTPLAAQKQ
Numbers without * were called inactive; i = inactive; ! = a repeat was not active. The full list was thinned out, with hits kept by preference.

SMILES | ST2 inh
Cc1ccc(N2C(=O)Nc3ccccc3N2O)cc1Cl | i
COc1cc(OC)c(CN2CCN(c3ccccc3F)CC2)cc1Br | 36%*
COc1ccc(CNc2ccc3c(c2)ncn3C2CCCCC2)cc1 | 39%*
COc1cccc(Cn2c(CNS(=O)(=O)c3ccccc3)nc3cccnc32)c1 | i
O=C(O)c1c2c(nc3ccccc13)CCN(S(=O)(=O)c1ccc(Cl)cc1)C2 | i
O=c1cc[nH]c2ccc([N+](=O)[O-])cc12 | i
C=CCc1ccccc1OCCOCCN1CCCCC1 | i
COc1ccc(/C=C/C(=O)Nc2ccccc2C(=O)O)cc1OC | i
CC1=NN(c2ccc(Br)cc2)C(=O)/C1=C\c1ccc(-c2cccc([N+](=O)[O-])c2)o1 | i
CCCn1c(C23CC4CC(CC(C4)C2)C3)cn2c3c(=O)n(C)c(=O)n(C)c3nc12 | i
Cc1nc(CNC(=O)CCc2ccccc2O)cs1 | i
CC1=NN(c2cc(C(=O)O)cc(C(=O)O)c2)C(=O)/C1=C\c1ccc(N(C)C)cc1 | 76%*
O=C1C(Nc2ccccc2)=CC(c2cccc(F)c2)N1c1ccccc1 (stereo not drawn) | i
O=S(=O)(Cc1ccccc1)C1=C(N2CCOCC2)CCCCCC1 | i
CC(C)N(CCN1CCCCCC1)C(=O)c1ccc(C2CCCN2)s1 (stereo not drawn) | i
Cc1oc(-c2ccccc2NC(=O)c2ccsc2)nc1CN(C)Cc1nc2ccccc2n1C | i
COc1cccc(CNc2ccc3c(c2)ncn3C)c1OC | i
COc1cc(C=O)ccc1OCCCOc1ccccc1C(=O)O | i
Cc1cccc(C(C2=C(O)CC(C)(C)CC2=O)C2C(=O)CC(C)(C)CC2=O)c1 (stereo not drawn) | i
COc1ccc(Nc2ccccc2)c(C)c1 | 37%*
CC(C)C1CN(C(=O)c2ccc(-n3cnnc3)cc2)CCC(=O)N1CC1CC1 (stereo not drawn) | i
O=C(c1ccc2c(c1)OCCO2)N1CCCC(Nc2ccc(F)c(F)c2)C1 (stereo not drawn) | i
CC1(C)CC(=O)C2=C(C1)Nc1cc(C(=O)c3ccccc3)ccc1NC2c1cccnc1 (stereo not drawn) | 33%*
Nc1ncnc(Nc2ccccc2)c1[N+](=O)[O-] | i
O=C(CSc1nnc2sc3ccccc3n12)Nc1ccc2c(c1)OCO2 | i
SMILES | ST2 inh
Cc1ccc2c(c1[N+](=O)[O-])C(=O)c1ccccc1C2=O | i
COc1ccc(/C=C2\CC(c3ccccc3)=CC2=O)cc1 | 52%*
Fc1ccccc1CN1CC[C@H](c2nnc(-c3cccnc3)o2)C1 | i
COc1cccc(-c2nc3cc(N=Cc4ccc([N+](=O)[O-])cc4)ccc3o2)c1 | i
CCCOc1ccc(Oc2nc(NCC)nc(NC(C)C)n2)nn1 | i
O=C(NCCC1=CCCCC1)c1cc(=O)[nH]c2ccc(S(=O)(=O)N3CCCCCC3)cc12 | i
O=C(NCCCN1CCCC1)c1cccn1-c1nnc(N2CCCCC2)s1 | i
CCOc1ccc(Cn2c(CNS(=O)(=O)c3ccc(C)cc3C)nc3cccnc32)cc1 | i
O=c1oc(/C=C/c2ccco2)nc2sc3c(c12)CCCCC3 | 36%*
O=C(Nc1ccccc1)Nc1cccc([N+](=O)[O-])c1 | i
CN(CCc1cn[nH]c1)CC(=O)Nc1nc(C(C)(C)C)cs1 | i
COC(=O)C1C(=O)NC(SC)=C(C#N)C1c1ccc(C)cc1 (stereo not drawn) | i
Cc1ccc(NC(=O)c2cnc3n(c2=O)CCS3)cc1 | i
CCC1=C(c2ccc(OC)cc2)S(=O)(=O)N(CC(=O)NCc2ccc(C)cc2)C1=O | i
O=C(COC(=O)c1ccccc1O)c1ccc(Br)cc1 | 90%*
COc1cccc(OC)c1C(=O)Nc1ccc([N+](=O)[O-])cc1 | i
COc1ccc(Nc2cc(C)nc(N3CCN(S(=O)(=O)c4ccc(OC)c(C)c4)CC3)n2)cc1 | i
CCc1cc2c(=O)c(-c3nc(C)cs3)c(N)oc2c(CN2CCCCC2)c1O | i
CCCn1ncc(C(=O)N2CC[C@@H](c3ccc4c(c3)OCO4)[C@H](O)C2)c1C | i
O=C(Nc1nc2ccccc2s1)c1ccc(S(=O)(=O)N2CCOCC2)cc1 | i
Cc1ccc(NCC2OCc3ccccc3CO2)cc1 | 97%*
O=C(c1ccc([N+](=O)[O-])cc1Cl)N(Cc1ccccc1)Cc1ccccc1 | 38%*
Cc1ccc(S(=O)(=O)N[C@H]2C[C@@H]3CC[C@H]2C3)cc1[N+](=O)[O-] | i
CCCC(=O)Nc1ccc(Nc2nc(C)cc(Nc3ccccc3)n2)cc1 | 31%*
N#CC1=C(N)OC2=C(C(=O)CCC2)C1c1ccc(F)cc1 (stereo not drawn) | i
SMILES | ST2 inh
O=C(c1cc(=O)c2cccc(F)c2[nH]1)N1CCOC(C(F)(F)F)C1 (stereo not drawn) | i
O=C1C2C3C=C(Cl)C(c4ccccc43)C2C(=O)N1c1cccc(Br)c1 (stereo not drawn) | i
CCN(C(=O)Cc1c(C(=O)O)[nH]c2ccc(Cl)cc12)c1ccc(F)cc1 | i
CCN(CC)CCNC(=O)c1cc2cc3cc(OC)ccc3nc2s1 | i
COC(=O)c1ccc(C(=O)Nc2nc3ccc4sc(C)nc4c3s2)cc1 | 36%*
CCN1CCN(C(=O)c2cn(CC)c(=O)c3cc(OC)c(OC)cc23)CC1 | i
CCN1CCN(CCCNC(=O)c2cccn2-c2nnc(N3CCCCC3)s2)CC1 | i
C=CCC(=O)N1CCc2ccc(NC(=O)CCc3ccc(C)cc3)cc2C1 | i
O=C(c1ccc([N+](=O)[O-])cc1)N1CCN(c2ccccc2F)CC1 | i
COc1cccc(OC)c1C(=O)Nc1cccc(F)c1 | i
O=C(NC1CCCCC1)C(Cc1ccccc1)N1C(=O)C2C3C=CC(C3)C2C1=O (stereo not drawn) | i
CC(=O)N1c2ccc(S(=O)(=O)N3CCN(c4cccc(C)c4)C(C)C3)cc2CC1C (stereo not drawn) | i
CCCOc1ccc2oc(=O)c3c(c2c1)CCCN3C(=O)CN1CCN(c2ncccn2)CC1 | i
COc1ccc(N2CCN(C(=O)c3cc4c(=O)n5cccc(C)c5nc4n3C)CC2)cc1 | i
Cc1ccc(S(=O)(=O)N2CCN(S(=O)(=O)c3ccc(C)c([N+](=O)[O-])c3)C2)cc1 | i
CCCCSc1nc2c(c(=O)n1-c1ccc(Cl)cc1)SCC2 | i
C(=C\c1ccccn1)/c1cccc(-n2cnnc2)c1 | i
O=C(NC1CCCCC1)c1ccc(NC2=NC3CS(=O)(=O)CC3S2)cc1 (stereo not drawn) | i
Nc1c(Cl)cc(Cl)cc1[N+](=O)[O-] | 37%*
COc1ccc(OC)c(C2CC(c3ccc(C)cc3)=NN2C(=O)CCC(=O)O)c1 (stereo not drawn) | i
O=C(O)c1ccc(NC2=CC(=NS(=O)(=O)c3ccccc3)c3ccccc3C2=O)cc1 | 48%*
CC1=C(C(N)=O)C(c2ccccn2)n2nc(SCc3ccccc3F)nc2N1 (stereo not drawn) | i
Cc1cccc(-c2ccc(NC(=O)C3CCN(C(=O)[C@@H]4C[C@@H]5C=C[C@H]4C5)CC3)cc2)c1 | i
CCOc1ccc(NC(=O)CC2CCCCC2)cc1 | i
O=[N+]([O-])c1ccc(C2SCCN2S(=O)(=O)c2ccc(I)cc2)cc1 (stereo not drawn) | i
CCN(CC)c1ccc(C=Nc2ccc(OC)cc2OC)c(O)c1 | 35%*
O=c1c2ccccc2c(-c2cccs2)nn1CCc1ccccc1 | 35%*
COc1ccccc1C(=O)N/C(=C\c1ccc2c(c1)OCO2)C(=O)Nc1ccc(C)cc1 | i
O=C(Nc1c(C(=O)O)oc2ccccc12)c1ccccc1 | i

Screening data (PubChem BioAssay)
